# Assay outcomes deposited in PubChem by several laboratories.
# AHR activator – activates the human aryl hydrocarbon receptor; activation, % at 5 µM; AID 2796; P35869; 320,000 tested, 2.5% active; AHR-responsive luciferase reporter cells, luminescence; in the data active = activation above about 47%
# Efflux pump inh – blocks antifungal efflux pumps in multiplex yeast assay. S. cerevisiae Candida pump triplex, Nile Red efflux. inhibition, % at 10 µM. 330,000 tested, 0.44% active. AID 485275;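 active = plate passing quality check with inhibition over a set limit, or well fluorescence over plate mean plus 4 SD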;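 note: Nile Red retained in pooled yeast measured as flow cytometry median fluorescence; higher means more Nile Red kept so more efflux inhibition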
# Mot1-301 SUMO – blocks SUMOylation pathway, rescuing yeast Mot1-301 growth; S. cerevisiae Mot1-301 growth rescue, ATP luminescence, 38.5C; percent above DMSO median, 100 means doubled; growth rescue, % at 18.8 µM; 320,000 tested, 1% active;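 active = every valid replicate shows activation above 250% relative to neutral control wells; inactive = the rest, any valid replicate at or below 250%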
# VLA-4 inh – inhibition in a human VLA-4 binding assay | P13612 | VLA-4 expressing cells, ligand binding flow cytometry | inhibition, % (about 7 µM as worked out from the volumes in the protocol) | 330,000 tested, 0.2% active | AID 2557; in the data active = inhibition above about 50%
# ALR H2O2 inh – inhibitors of human sulfhydryl oxidase ALR; P55789; inhibition, % (no concentration beside the values); 290,000 tested, 3.8% active; AID 485317; purified ALR, DTT oxidation, H2O2 HRP-luminol luminescence;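 active = mean replicate inhibition above about 79%, with every replicate also reaching it, limit read from the data; inconclusive = only one of the two criteria met; inactive = mean below limit and not every replicate reaching it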
# Bfl-1 A1 inh – inhibitors of the anti-apoptotic protein A1, read as caspase activation. 330,000 tested, 0.066% active. MEF A1-2A-BIM cells, Caspase-Glo 3/7 luminescence, 3 h; percent of clofoctol response, vehicle zero. caspase activation, % (no concentration beside the values). AID 2462;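 active = over half of replicate activation scores above 10%, or exactly half above 10 with the replicate mean above 10; inconclusive = replicate mean below 10 yet half the replicates above 10; inactive = over half of replicates below 10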
# Numbers stand for hits; - = inactive; ? = inconclusive; . = not tested or not shown; + = active, no number. Rows were chosen to be rich in hits. Some 7.2% of all compounds tested hit in one or more screens of this group.
SMILES,AHR activator,Efflux pump inh,Mot1-301 SUMO,VLA-4 inh,ALR H2O2 inh,Bfl-1 A1 inh
O=C(Nc1ccccc1O)c1cccc(NC(=O)c2ccco2)c1,54.1,-,-,-,-,-
Cc1c2c(nc3ccccc13)CC(C)(C)CC2=O,-,-,-,-,94,-
O=C(CCN1CCc2ccccc21)c1ccc2c(c1)OCCO2,-,-,-,-,-,-
COC(=O)N/N=C/c1cc(Cl)cc(Cl)c1OCc1ccccc1,62,-,-,-,-,-
Cc1ccc(-n2c(Cc3ccccc3)n[nH]c2=S)cc1,-,-,.,-,92,-
O=C(Cn1nnc(-c2ccccc2F)n1)OCC(=O)c1ccccc1,-,-,-,-,93,-
COc1ccc(-c2cc(C(=O)N(C)Cc3ccc(F)cc3)c3ccccc3n2)cc1OC,64.3,-,-,-,-,-
CCCNC(=O)c1c[nH]c2ccc(S(=O)(=O)N(C)c3ccc(OCC)cc3)cc2c1=O,54,-,-,-,-,-
C=CCn1c(SCC(=O)NC2(C)CCS(=O)(=O)C2)nc2ccccc21 (stereo not given),-,-,-,-,-,-
CC1(C)CC(=O)C(C(N)=NC(=O)c2ccc([N+](=O)[O-])cc2)=C(O)C1,-,-,-,-,89.3,-
O=C(CN1CCCCC1)N1c2ccccc2CCc2ccccc21,-,-,-,-,-,-
CN1C(=O)c2cccc3c(S(N)(=O)=O)ccc1c23,-,-,-,-,-,-
CC1CC(C)CN(S(=O)(=O)N2CCC(C(=O)NCc3ccco3)CC2)C1 (stereo not given),-,-,-,-,-,-
CCCn1cc(SCC(=O)Nc2ccc3c(c2)OCO3)c2ccccc21,73.3,-,-,-,-,-
COc1cc(C2OCC3C(c4ccc(OC5OC(CO)C(O)C(O)C5O)c(OC)c4)OCC23)ccc1O (stereo not given),-,-,-,-,95,-
CC(=O)Nc1ccc(/C=N/N2C(=O)NC(C)(c3ccc(OC(F)F)cc3)C2=O)cc1 (stereo not given),-,-,-,-,.,-
CC(C)(C)c1ccc(N2C(=O)CSC2c2cccnc2)cc1 (stereo not given),-,-,-,-,.,-
CCOC(=O)c1c(C)n(C)c2cc(-c3cccc(C(F)(F)F)c3)c(O)cc12,49,-,-,-,-,-
CS(=O)(=O)Nc1ccc(C2=NN(C(=O)c3cccc(F)c3)C(c3cccs3)C2)cc1 (stereo not given),-,-,-,-,-,5.4
Cc1ncc(CO)c(CNc2ccc(Oc3ccccc3)cc2)c1O,.,-,-,-,98,-
COc1ccc(NC(=O)CSc2nc(NS(=O)(=O)c3ccccc3)cc(=O)[nH]2)cc1,-,-,-,-,100,-
O=c1cc(C23CC4CC(CC(C4)C2)C3)[nH][nH]1,-,-,-,-,-,-
O=C(Nc1ccc(SC(F)F)cc1)c1ccccc1F,-,-,-,-,99,-
COc1ccc(NC(=O)CCNS(=O)(=O)c2cccc3nonc23)cc1,-,-,-,-,-,-
CCCc1nc(SCC(=O)c2ccc(F)cc2)c2ccccc2n1,-,-,-,-,98.9,-
SMILES,AHR activator,Efflux pump inh,Mot1-301 SUMO,VLA-4 inh,ALR H2O2 inh,Bfl-1 A1 inh
Cc1cc(C(=O)NCCN2C(=O)S/C(=C\c3cccs3)C2=O)ccc1[N+](=O)[O-],-,-,-,-,-,-
Nc1cc2c([N+](=O)[O-])cccc2o1,-,-,-,-,85,-
COc1ccc(S(=O)(=O)N2CCCC(C(=O)NCCN3CCOCC3)C2)cc1C (stereo not given),-,-,317.8,-,-,-
CCOC(=O)c1cnc(-c2ccccc2)nc1N1CCOCC1,48.1,-,-,-,-,-
O=S(=O)(NCC1CCCO1)c1ccc(S(=O)(=O)N(Cc2ccc(F)cc2)Cc2ccco2)cc1 (stereo not given),-,-,-,-,-,-
Cc1cc(OCC(=O)N2CCN(c3ccccn3)CC2)c(C)cc1Br,54,-,-,-,-,-
Cc1ccc(NC(=O)CNC(=O)c2ccc(Br)o2)nc1,-,-,-,-,-,-
CC(=O)Nc1ccc(S(=O)(=O)N2CCNC(=O)C2)cc1,-,-,-,-,-,-
c1ccc2c(c1)ncn2Cc1nnc2sc(-c3ccc4c(c3)OCO4)nn12,50,-,.,-,-,-
O=C(O)CCCn1cc(NC(=O)COc2ccccc2[N+](=O)[O-])cn1,-,-,-,-,-,-
CCN(CC)c1ccc(C(=O)OCc2c(C)noc2C)cc1,-,-,-,-,-,-
COCCn1c(C)cc(C(=O)COC(=O)c2ccc3c(c2)NC(=O)CS3)c1C,-,-,-,-,97.7,-
CN(C)c1cc(-c2ccc(Cl)c(Cl)c2)oc(=O)c1Cl,-,-,-,-,-,-
COCc1ccc(-c2c(-c3ccccc3OC)sc3cc4c(cc23)OCO4)cc1,51,-,-,-,-,-
O=C(NC(=S)Nc1cccc(Cl)c1Cl)C1CC1,52.3,-,-,-,-,-
C[C@H](CCC(=O)O)[C@H]1CC[C@H]2[C@@H]3CC[C@@H]4C[C@H](O)CC[C@]4(C)[C@H]3C[C@H](O)[C@]12C,-,-,422,-,-,-
COc1ccc(/C=N/n2c(=O)[nH]c3c([nH]c4ccc(Cl)cc43)c2=O)cc1CN1CCCCC1,-,-,-,-,-,-
O=C(/C=C/c1cccc([N+](=O)[O-])c1)N(c1ccccn1)c1ccccn1,-,-,+,-,-,-
Cc1cc(NC(=O)c2ccc3c(c2)OCO3)ccc1NC(=O)c1ccco1,-,-,-,-,-,-
O=C(NNc1nc2c(F)cccc2s1)c1ccccc1,-,-,-,-,-,-
Cc1cc2nc(-c3ccc(SCc4ccccn4)nc3)[nH]c2cc1C,48,-,-,-,98,-
CCC(=O)Nc1c(C(=O)Nc2cccc(OC)c2)oc2ccccc12,63,-,-,-,-,-
O=C(Nc1ccc2c(c1)OCCO2)c1oc2ccccc2c1NC(=O)C1CC1,-,-,-,-,-,-
Cn1c(C(=O)c2ccccc2[N+](=O)[O-])nc2ccccc21,48,-,-,-,-,-
Cc1ccc(-c2cc(C(=O)Nc3ccccn3)c3ccccc3n2)o1,-,-,-,-,-,-
SMILES,AHR activator,Efflux pump inh,Mot1-301 SUMO,VLA-4 inh,ALR H2O2 inh,Bfl-1 A1 inh
O=C(Nc1cccnc1)c1cnn2cccnc12,-,-,-,-,-,-
CC(C)CCn1c(=O)c2ccccc2n2c(CN3CCOCC3)nnc12,-,-,-,-,-,-
Cc1ccc(S(=O)(=O)NCC(=O)N(CC(=O)NCc2ccc(F)cc2)CC2CCCO2)cc1 (stereo not given),-,-,-,-,.,-
COc1cccc(NC(=S)NC(=O)/C=C/c2ccco2)c1,-,-,-,-,-,-
COc1cc(OC)cc(C(=O)N[C@H](C(=O)OCC(=O)Nc2ccc3c(c2)OCO3)C(C)C)c1,-,-,-,-,-,-
COc1ccc(Cl)cc1NC(=O)CN1c2ccccc2CC1C (stereo not given),-,-,-,-,-,-
COCc1[nH][nH]c(=O)c1C=Nc1ccc(Oc2ccccc2)cc1,-,-,-,-,99,-
COc1ccc(OC)c(CN2CCN(C(=O)[C@@H](NC(=O)c3cccc(C)c3)C(C)C)CC2)c1,-,-,-,-,.,-
